The values that follow come from PubChem BioAssay (NCATS).

In test [1] the test system is Tov-21-G. As to the kind of experiment: Primary qHTS to identify gynecologic anti-cancer compounds using libraries of approved drugs and bioactive compounds (AID 1345084). Note: nearly all actives have a fitted effect of over 55% in size. To be noted: Gynecologic cancer cell panel viability, ATPlite luminescence, 48 h; series mostly up to 57.5 µM. Put shortly: (§1)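 Cytotoxicity screen measuring ATP content by luciferase luminescence. Each compound is applied at five concentrations for 48 h at 37 C with 5% CO2.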
In general terms: qHTS replaces the single test concentration by a dilution series.

In test [2] the test system is Tov112D. The test is described as above. To be noted: Gynecologic cancer cell panel viability, ATPlite luminescence, 48 h; series mostly up to 57.5 µM. The essentials:
as §1
A general note: ATP-based viability assays read luminescence as a measure of living cells.

Test [3] has as its system SKOV3. The description is as above. To be noted: Gynecologic cancer cell panel viability, ATPlite luminescence, 48 h; series mostly up to 57.5 µM. The essentials:
as §1

Test [4] is described as follows: qHTS assay to identify inhibitors of the type 1 interferon - major histocompatibility complex class I in skeletal muscle: Counter screen cell viability and HiBit confirmation (AID 1347412). For all read-outs here: nearly all actives have a fitted effect of over 60% in size. To be noted: iHSKM muscle cells + IFN-b, HiBiT or CellTiter-Glo, 24 h; for activity change, negative = inhibition: at 45.9 µM (top of the series). The essentials: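 Luminescence read-out: Nano-Glo HiBiT lytic signal from C-terminally HiBiT-tagged HLA-B in CRISPR-edited human myoblasts, plus CellTiter Glo ATP as viability counter screen. IFN-beta 4.0 ng/ml; 24 hrs treatment at 37 C, 5% CO2.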

The structures appear in SMILES notation. Records with an inconclusive call do not appear. Values without a mark were called inactive. The source made the active and inactive calls. Calls come from the whole dose curve; as a rule, active = well fitted curve in the direction sought with a large enough effect; inconclusive = small, poorly fitted or top-dose-only effect, or another doubt; inactive = no such curve, though single readings can be large; an effect the other way counts as inactive or inconclusive.
% is set by controls: 0 for no effect and ±100 for the full control effect; potency is the fitted concentration of half-maximal effect.

For `C=CC(=O)N1CCC[C@@H](n2nc(-c3ccc(Oc4ccccc4)cc3)c3c(N)ncnc32)C1`, the Potency result in test [1] and in test [2] was “inactive” in each case.
As to `COc1ccc2c(OCc3nnc4ccc(-c5ccccc5)nn34)ccnc2c1`, the Potency result in test [1] and in test [2] was “inactive” each time.
For `Cn1cc(-c2ccncc2)c(-c2ccc(OCc3ccc4ccccc4n3)cc2)n1`, the Potency result in test [1] and in test [2] was “inactive” each time.
Regarding `CC1(C)CCC(c2ccc(Cl)cc2)=C(CN2CCN(c3ccc(C(=O)NS(=O)(=O)c4ccc(N[C@H](CCN5CCOCC5)CSc5ccccc5)c(S(=O)(=O)C(F)(F)F)c4)cc3)CC2)C1`, the Potency entry in test [1] was “inactive”.
Consider `Cc1cc(N2CCOCC2)cc2[nH]c(-c3c(NC[C@@H](O)c4cccc(Cl)c4)cc[nH]c3=O)nc12`, for which the Potency in test [3] is 14.1 µM (active); in test [4] (HiBiT) it was 6.25 µM (active).
For the compound `CC(C)(O)c1cc2nc(-c3cnc(N)nc3)nc(N3CCOCC3)c2s1`, in test [1], the Potency is 3.16 µM (active).
As to `COc1cc2c(NC3CCN(C(C)C)CC3)nc(C3CCCCC3)nc2cc1OCCCN1CCCC1`, the Potency in test [3] is 12.6 µM (active); in test [2], 22.4 µM (active).
In the case of `CC(C)c1nn(-c2c(Cl)cccc2Cl)c2nc(Cc3ccc(OCCO)cc3)[nH]c(=O)c12`, the Potency was 1.41 µM (active) in test [3], 0.282 µM (active) in test [2] and 0.0352 µM (active) in test [4] (HiBiT). In test [4] (Viability), the activity change, negative = inhibition is 27.7%.
Regarding `CCN(CC)CCNC(=O)c1ccc2nc(-c3ccccc3)c(-c3ccc(CN4CCC(n5c(=O)[nH]c6ccccc65)CC4)cc3)nc2c1`, the Potency entry in test [1] and in test [2] was “inactive” in each case.
On to `Cc1cnc(Nc2ccc(F)cc2Cl)nc1-c1c[nH]c(C(=O)N[C@H](CO)c2cccc(Cl)c2)c1`, for which, in test [1], the Potency was 28.2 µM (active).
On to `NC(=O)Nc1cc(-c2cccc(F)c2)sc1C(=O)N[C@H]1CCCNC1`, for which the Potency in test [3] is 0.631 µM (active); in test [2] it was 1.78 µM (active); in test [4] (HiBiT), 1.76 µM (active).
Consider `Cc1cc(C(=O)N2CCN(c3cccc(Cl)c3)CC2)n(-c2ccccc2)n1`, for which the Potency in test [2] is 3.98 µM (active). In addition, the activity change, negative = inhibition in test [4] (Viability) is -19.8%.
Regarding `CN1CCC(CNc2ccc3ncc(-c4cccc(OC(F)(F)F)c4)n3n2)CC1`, the Potency result in test [1] and in test [2] was “inactive” each time. Further, the results for the Potency in test [4] (HiBiT) and in test [4] (Viability) were 22.2 µM (active) and 31.3 µM (active), respectively.
`Nc1ncnc2c1c(-c1cccc(OCc3ccccc3)c1)cn2C1CC(CN2CCCC2)C1` (stereo not given): the Potency result in test [2] was “inactive”. The Potency in test [4] (HiBiT) is 22.2 µM (active).
`Nc1cc(C(F)(F)F)c(-c2cc(N3CCOCC3)nc(N3CCOCC3)n2)cn1`: the Potency in test [2] was 2.82 µM (active).
Regarding `Cc1ccc(C(N)=O)cc1Nc1nccc(-c2cn(C(C)C)c3cnccc23)n1`, the Potency in test [1] is 14.1 µM (active); in test [2], 17.8 µM (active); in test [4] (HiBiT), 2.49 µM (active). Also, in test [4] (Viability), the activity change, negative = inhibition was 26.3%.
As for `c1ccc2c(CCNc3ccc(Nc4ccncc4)cc3)c[nH]c2c1`, in test [1], the Potency result is “inactive”. For the same compound, the activity change, negative = inhibition in test [4] (HiBiT) was 19.8%; in test [4] (Viability), -28.3%.
Take `C[C@@H](Oc1cc(-c2cnn(C3CCNCC3)c2)cnc1N)c1c(Cl)ccc(F)c1Cl`: the results for the Potency in test [1], in test [4] (HiBiT) and in test [4] (Viability) were 14.1 µM (active), 17.6 µM (active) and 27.9 µM (active), respectively. Also, the Potency result in test [2] was “inactive”.
On to `CCc1c2c(nc3ccc(O)cc13)-c1cc3c(c(=O)n1C2)COC(=O)[C@]3(O)CC`, for which the Potency is 3.16 µM (active) in test [1] and 1.4 µM (active) in test [4] (HiBiT). Besides, the activity change, negative = inhibition in test [4] (Viability) was -11.1%.
